Assay results taken from PubChem BioAssay (NCI).
Compounds without any hit were thinned out: in the full panel of roughly 79,000, 15% have a hit. Values without a mark were called inactive. Calls of active or inactive are those of the source. Rule as the data show it: active = growth inhibition above about 70%; inactive = the rest.

Assay: NCI Yeast Anticancer Drug Screen. Data for the wt1 strain (AID 149);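 also: 0% = growth of vehicle-treated wt1 cultures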
Details: S. cerevisiae wt1 strain (SPY 50644) growth inhibition, stronger effect = higher value
Description: Growth inhibition of yeast strains with defined genetic alterations is measured as a screen for potential anti-cancer activity. Selected strains with alterations in DNA damage repair or cell cycle control were exposed to compounds and growth inhibition was measured relative to vehicle treated controls. The strain used in this assay is wt1

| Compound | growth inhibition (at 1.2 µM) | growth inhibition (at 3.7 µM) | growth inhibition (at 11.0 µM) | growth inhibition (at 33.0 µM) | growth inhibition (at 100.0 µM) |
| --- | --- | --- | --- | --- | --- |
| CCNc1nnc(CSc2nc(-c3ccccc3)c(-c3ccccc3)[nH]2)s1 | -4% | -9% | -19% | 81% (active) | 77% (active) |
| CC(Br)C(=O)c1ccc2cc(Br)c3ccccc3c2c1 (stereo not given) | 0% | 0% | 1% | -5% | -3% |
| CCc1ccc(NS(=O)(=O)c2ccccc2)c([N+](=O)[O-])c1 | 1% | 6% | 2% | 5% | 46% |
| C[C@H](CCC(=O)NN)[C@H]1CC[C@H]2[C@@H]3CC[C@@H]4C[C@H](O)CC[C@]4(C)[C@H]3CC[C@]12C | 1% | 0% | 0% | 0% | 3% |
| O=C(c1ccc(Cl)cc1)C1OC12C(=O)Nc1ccccc12 (stereo not given) | 1% | 25% | 98% (active) | 98% (active) | 99% (active) |
| O=c1ssc2ncccc12 | 2% | -2% | 11% | 47% | 97% (active) |
| Cc1ccc(-c2ccc(Nc3c4ccccc4nc4ccccc34)cc2)cn1 | 30% | 20% | 43% | 90% (active) | 67% |
| C/C(=N\O)C1CC2C=C(C#N)C1N(Cc1ccccc1)C2 (stereo not given) | 0% | 4% | 1% | -1% | -1% |
